# A selection: hits, their analogues and other compounds. The true share with any hit is near 6.5%.
# MARV entry inh: blocks Marburg virus binding to or entry into cells | Potency, µM (titrated, usually from 37.8 µM), for inactives: at the top dose activity change, negative = inhibition, actives largely listed as inhibitors | actives 1.8% (n = 300,000) | Marburg virus pseudotyped entry inhibition, cell reporter | AID 540276; calls by dose curve; tested in HEK293 cells; further: potency means the concentration at half of the fitted maximal effect
# VACV mCherry inh: inhibitors of vaccinia virus infection (mCherry reporter signal); Vaccinia virus mCherry reporter infection, fluorescence; actives 0.63% (n = 310,000); Potency, µM (titrated, usually from 36.5 µM), for the others: top-dose activity change, negative = inhibition, actives largely listed as inhibitors; calls by dose curve; tested in A549 cells; further: potency means the concentration at half of the fitted maximal effect; nearly all actives have a fitted effect of over 35% in size
# HCMV inh: human cytomegalovirus inhibition; HFF cells, HCMV-luciferase reporter, 72 h; active compounds read low; activity change, negative = inhibition, % at 57.5 µM; actives 4.5% (n = 410,000); in the data active means activity change below about -60%; inconclusive means no clear call, values can overlap the other calls; inactive means above about -39%
#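 Luciferase read-out from HCMV-luciferase-infected HFFs (MOI 1 PFU/cell) 72 h post infection at 37C; compounds added after 16 h cell attachment; activity normalized between buffer-only basal and Salinomycin (10uM) inhibitor controls.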
# FMDV inh: foot and mouth disease virus antiviral activity; actives 1.2% (n = 410,000); FMDV antiviral cell-based qHTS; Potency, µM (titrated, usually from 57.9 µM), for the others: at the highest dose activity change, negative = inhibition, usual class: inhibitors; AID 1159524; calls by dose curve; tested in HEK293T cells; further: read-out not given here; potency means the concentration at half of the fitted maximal effect; nearly all actives have a fitted effect of over 45% in size
# LASV entry inh: Lassa virus entry inhibition; Potency, µM (highest dose often 37.9 µM), inactives show top-dose activity change, negative = inhibition, usual class: inhibitors; Lassa virus pseudotype entry inhibition, cell reporter; AID 540256; actives 1.2% (n = 300,000); calls by dose curve; tested in HEK293 cells; further: potency means the concentration at half of the fitted maximal effect; nearly all actives have a fitted effect of over 50% in size
# VACV Venus inh: vaccinia inhibition (Venus reporter) | Vaccinia virus Venus reporter expression, fluorescence | Potency, µM (doses to about 36.5 µM), without a hit: at the top dose activity change, negative = inhibition, usual class: inhibitors | actives 0.46% (n = 330,000); calls by dose curve; tested in A549 cells; further: potency means the concentration at half of the fitted maximal effect; nearly all actives have a fitted effect of over 30% in size
# * = called active by the depositor; i = inactive; ? = inconclusive; . = not tested or not shown; ! = repeats disagree; [ ] = another dose, or the depositor's remark. On the % scale 0 is the no-effect control and ±100 the full control effect.
SMILES,MARV entry inh,VACV mCherry inh,HCMV inh,FMDV inh,LASV entry inh,VACV Venus inh
CCN(CC)CCN(C(=O)c1ccc2c(c1)CCCC2)c1nc2ccc(F)cc2s1,?,-3%,0,-19%,12%[46.1 µM],-15%
Cc1ccc(C)n1-c1ccc(N2CCOCC2)cc1,5%,.,-73*,-15%,-6%,.
Cc1ccc(N(CC(=O)Nc2cccc(Cl)c2C)S(C)(=O)=O)cc1,.,.,11,0%,.,.
CSc1ccc(C(=O)NC2CCSc3ccccc32)cc1 (centres undefined),-27%[46.1 µM],-19%,3,20%,-25%,-25%
FC(F)(F)c1ccncc1-c1nnnn1-c1ccc(Cl)cc1,?,i,?,-26%,-5%,-3%
COc1cccc(C(=O)NC(C)c2cccc3ccccc23)c1OC (centres undefined),5.6µM*,-5%,?,-7%,?,-1%
COc1ccc(C#Cc2ccc([C@H]3[C@H](CO)N4CCCCN(S(=O)(=O)c5cn(C)cn5)C[C@@H]34)cc2)cc1,.,.,22,.,.,.
Cc1oc(-c2cccc(Cl)c2)nc1CS(=O)(=O)CC(=O)NCCCN1CCOCC1,.,?,7,-22%,.,-12%
CCN=C1S/C(=C\c2ccc(O)c(OCC)c2)C(=O)N1CC,?,?,-6,-8%,13µM*,?
CC(=O)N1CCN(C2=Nc3cccc4cccc2c34)CC1,-11%,1%,-3,.,27%,8%
C[C@H](CCCC/C=C/C(=O)O)O[C@@H]1O[C@@H](C)[C@H](O)C[C@H]1O,.,i,3,-5%,.,-9%
NC1=NC[C@@H](CC2CCCCC2)N1CCc1cc(C(F)(F)F)cc(C(F)(F)F)c1,.,?,.,35µM*,.,10µM*
O=c1c2cc3c(nc2[nH]c(=S)n1-c1ccccc1)CCCC3,?,i,5,-12%,-4%[46.1 µM],-1%
COc1ccc(CN2CCC(n3nccc3NC(=O)c3cccc(F)c3)CC2)cc1O,8%,i,-87*,3%,18%,-11%
Nc1ccc(S(=O)(=O)Nc2nc3ccccc3o2)cc1,.,.,12,49%,.,.
CCCCC[C@@H](/C=C/C1C(=O)C=C[C@H]1C/C=C\CCCC(=O)O)OC(C)=O (some centres undefined),.,?,112,35µM*,.,14%
CCOc1ccc([C@H]2C[C@H](c3ccccc3)Nc3nc(N)nn32)cc1,1%,.,.,.,.,.
Cc1ccc(S(=O)(=O)N2C[C@H]3n4c(=O)ccc(=O)n4C[C@H](OC(=O)NCc4ccccc4)[C@@]3(O)C2)cc1,.,?,-61*,0%,.,?
CCOc1ccccc1-c1nc(CN2CCN(C(=O)c3ccco3)CC2)c(C)o1,.,.,-7,-9%,.,.
Cc1cc(C)cc(NC(=O)N2CCC(N3CCN(Cc4ccccc4)C(=O)C3=O)CC2)c1,.,3%,12,-9%,-5%[46.1 µM],5%
CCOc1ccc(C2CC(=O)c3c([nH]c(C(=O)OCCOc4ccccc4)c3C)C2)cc1 (centres undefined),-1%[46.1 µM],-17%,-106*,-23%,?,?
Cc1oc2ccc(O)c(CN(C)Cc3ccccc3)c2c1C(=O)Nc1cccc(Cl)c1C,?,-22%,-66*,?,?,-16%
Cc1cccc(-n2c(SCC(=O)Nc3ccccc3Cl)nc3n[nH]c(C)c3c2=N)c1,.,-21%,-62*,?,-1%[46.1 µM],-26%
Oc1ccccc1-c1n[nH]c(-c2ccccc2O)n1,?,2.8µM*,-96*,-3%,?,4µM*
Cc1cc2c(cc1S(=O)(=O)Nc1cccc(C)c1C)n(C)c(=O)c(=O)n2C,.,.,-6,-5%,.,.
SMILES,MARV entry inh,VACV mCherry inh,HCMV inh,FMDV inh,LASV entry inh,VACV Venus inh
CCCCNC(=O)N[C@H]1CC[C@@]23CCCN2C(=O)CCC[C@H]3[C@H]1C,.,.,-8,.,.,.
COc1cc(C2NC(=O)N(C)C3=C2C(=O)N(c2ccccc2)C3)ccc1O (centres undefined),-27%[46.1 µM],8%,-97*,-18%,-17%[46.1 µM],13%
CC(NC(=O)c1cccc(Nc2nc3ccccc3n3nnnc23)c1)c1ccccc1 (centres undefined),.,?,-68*,?,?,10µM*
Cc1ccc(COC(=O)c2cc([N+](=O)[O-])ccc2N2CCOCC2)cc1,.,.,-63*,.,.,.
Cc1ccc(S(=O)(=O)n2nc(-c3ccco3)nc2N)cc1,0%[46.1 µM],-13%,-67*,4%,11%,-10%
CCOC(=O)CN1C(=O)NC(CCc2ccccc2)C(C(=O)OC)=C1C (centres undefined),-23%[14.2 µM],.,.,.,?,.
O=C(CSc1nc2ccccc2n1CCc1ccccc1)N1CCOCC1,-5%,i,-68*,-3%,-2%,1%
COc1ccc(CCNC(=O)c2ccc3c(c2)N(Cc2ccccc2C)C(=O)c2ccccc2S3)cc1OC,.,-18%,-79*,-22%,?,-15%
CO[C@H]1[C@H](NC(=O)c2cccc(F)c2)c2ccccc2C12CCN(Cc1ccco1)CC2,.,-4%,.,-6%,.,-6%
CC(C)Oc1ccc(CNC(=O)CC(c2ccccc2)c2cc(Cl)ccc2O)cc1 (centres undefined),?,.,-24,?,7.3µM*,.
COc1ccc(CNC(=O)CSc2nnc3c(n2)[nH]c2ccc(OC)cc23)cc1,?,9%,17,11%,.,-1%
Cc1ccc(-c2nnc(Nc3ccc4c(c3)OCO4)c3ccccc23)cc1S(N)(=O)=O,?,?,-73*,37%,-28%,-18%
Nc1nc(=S)c2snnc2[nH]1,.,43%,.,.,.,-6%
CCN(CC)c1nn2c(=O)c(C(=O)NCc3ccc(OC)cc3OC)cnc2s1,.,-13%,-10,-10%,29%[46.1 µM],-14%
O=C(Nc1cccc(Cl)c1N1CCOCC1)c1cccnc1Cl,?,-19%,46,-19%,1%,-10%
O=C(CSc1nc2ccccc2c(=O)n1CC1CCCO1)NCCc1ccccc1 (centres undefined),.,.,-15,-4%,.,.
Oc1ccc(Cl)cc1/C=C/c1ccc2cccc(O)c2n1,?,?,2,28%,-16%[46.1 µM],2%
COc1ccc(C(=O)Nc2ccc3nc4n(c(=O)c3c2)CCCCC4)cc1OC,28%[46.1 µM],-9%,4,-16%,1%[46.1 µM],-7%
Cc1nn(-c2ccccc2)c(C)c1NC(=O)COc1ccc(Br)cc1Cl,-57%,-17%,?,22µM*,?,-7%
CCN(CC)S(=O)(=O)c1ccc(NC(=O)c2ccc(N3CCCC3=O)cc2)cc1,?,-19%,-76*,?,?,-12%

# Screens (PubChem BioAssay)
